Reference: PubChem BioAssay AID1159580 (chemical genetic matrix, 2015)
In all, about 5,500 compounds went through this assay and about 2,000 (36%) were called active. Not shown: some 18% with an inconclusive outcome. Rule as the data show it: active = normalized growth mostly below about 0.91 (no sharp cut-off); inconclusive = no clear call, values can overlap the other calls; inactive = mostly above about 0.92. This is one part of the list.

Assay: chemical genetic growth profiling, strain panel (AID 1159580);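 also: tested at 20 µM; growth read once vehicle control cultures reached saturation at 30 °C; 1 = growth at the plate median or of vehicle wells; lower values mean less growth of the strain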
Details: growth OD
[1] = S. cerevisiae deletion strains, locus YAL013W, strain DEP1, hits give low values
[2] = S. cerevisiae deletion strains, locus YBR229C, strain ROT2, hits give low values
[3] = S. cerevisiae deletion strains, locus YDL101C, strain DUN1, hits give low values
[4] = S. cerevisiae deletion strains, locus YDL134C, strain PPH21, hits give low values
[5] = S. cerevisiae deletion strains, locus YDR150W, strain NUM1, hits give low values
[6] = S. cerevisiae deletion strains, locus YEL061C, strain CIN8, hits give low values
[7] = S. cerevisiae deletion strains, locus YGR078C, strain PAC10, hits give low values
[8] = S. cerevisiae deletion strains, locus YHR030C, strain SLT2, hits give low values
[9] = S. cerevisiae deletion strains, locus YHR087W, strain rtc3, hits give low values
[10] = S. cerevisiae deletion strains, locus YJR043C, strain POL32, hits give low values
[11] = S. cerevisiae deletion strains, locus YJR075W, strain HOC1, hits give low values
[12] = S. cerevisiae deletion strains, locus YKL190W, strain CNB1, hits give low values
[13] = S. cerevisiae deletion strains, locus YLR039C, strain RIC1, hits give low values
[14] = S. cerevisiae deletion strains, locus YLR058C, strain SHM2 (second series), hits give low values
[15] = S. cerevisiae deletion strains, locus YLR085C, strain ARP6, hits give low values
[16] = S. cerevisiae deletion strains, locus YLR262C, strain YPT6, hits give low values
[17] = S. cerevisiae deletion strains, locus YML094W, strain GIM5, hits give low values
[18] = S. cerevisiae deletion strains, locus YMR219W, strain ESC1, hits give low values
[19] = S. cerevisiae deletion strains, locus YMR263W, strain SAP30, hits give low values
[20] = S. cerevisiae deletion strains, locus YNL153C, strain GIM3, hits give low values
[21] = S. cerevisiae deletion strains, locus YNL298W, strain CLA4 (second series), hits give low values
[22] = S. cerevisiae deletion strains, locus YNL322C, strain KRE1, hits give low values
[23] = S. cerevisiae deletion strains, locus YNR030W, strain Alg12, hits give low values
[24] = S. cerevisiae deletion strains, locus YOL006C, strain TOP1, hits give low values
[25] = S. cerevisiae deletion strains, locus YPL055C, strain LGE1, hits give low values
[26] = S. cerevisiae deletion strains, locus YPL241C, strain CIN2, hits give low values
[27] = S. cerevisiae deletion strains, locus YPR135W, strain CTF4, hits give low values

Measured: normalized growth

Nc1ccccc1SCC(=O)Nc1c(F)cccc1F
active: [13] 0.672 | [16] 0.595
inactive: [1] 0.982 | [2] 0.998 | [3] 0.979 | [4] 1.04 | [5] 0.977 | [6] 1.03 | [7] 1 | [8] 0.938 | [9] 1.05 | S. cerevisiae deletion strains, locus YJL187C, strain SWE1, hits give low values 1.03 | [10] 0.975 | [11] 1.01 | [12] 1.01 | [14] 1.02 | [15] 0.985 | [17] 0.955 | [18] 0.998 | [19] 1.01 | [20] 1.01 | [21] 1.03 | [22] 1 | [23] 1 | [24] 0.903 | [25] 0.994 | [26] 0.977 | [27] 1.02 | S. cerevisiae strains, strain wild type, hits give low values 1.01

O=C(Nc1ccccc1F)C(Cl)Cl
inactive: [1] 0.999 | [2] 0.989 | S. cerevisiae deletion strains, locus YCL061C, strain MRC1, hits give low values 1 | [3] 0.994 | [4] 0.967 | [5] 1.01 | [6] 1.01 | [7] 0.975 | [8] 1.07 | [9] 0.981 | [10] 0.997 | [11] 0.971 | [12] 0.981 | [13] 1.16 | [14] 0.987 | [15] 0.991 | [16] 1.14 | [17] 0.992 | [18] 0.991 | [19] 0.995 | [20] 1.02 | [21] 0.984 | [22] 0.987 | [23] 0.976 | [24] 1.02 | [25] 0.962 | [26] 0.977 | [27] 0.99

O=C(NC(=O)c1c(F)cccc1Cl)OCc1ccc(Cl)cc1Cl
inactive: S. cerevisiae deletion strains, locus YAR019C, strain CDC15, hits give low values 0.987 | S. cerevisiae deletion strains, locus YBL105C, strain PKC1, hits give low values 0.981 | S. cerevisiae deletion strains, locus YBR135W, strain CKS1, hits give low values 0.975 | S. cerevisiae deletion strains, locus YBR136W, strain MEC1, hits give low values 0.984 | S. cerevisiae deletion strains, locus YBR160W, strain CDC28, hits give low values 0.976 | S. cerevisiae deletion strains, locus YDL017W, strain CDC7, hits give low values 0.99 | S. cerevisiae deletion strains, locus YDL028C, strain MPS1, hits give low values 0.978 | [3] 0.989 | S. cerevisiae deletion strains, locus YDL108W, strain KIN28, hits give low values 0.976 | S. cerevisiae deletion strains, locus YDL132W, strain cdc53, hits give low values 0.984 | S. cerevisiae deletion strains, locus YDL214C, strain PRR2, hits give low values 0.879 | S. cerevisiae deletion strains, locus YDR052C, strain DBF4, hits give low values 0.978 | S. cerevisiae deletion strains, locus YDR054C, strain cdc34, hits give low values 0.979 | S. cerevisiae deletion strains, locus YDR226W, strain ADK1, hits give low values 0.983 | S. cerevisiae deletion strains, locus YDR477W, strain SNF1, hits give low values 0.915 | S. cerevisiae deletion strains, locus YER123W, strain YCK3, hits give low values 0.848 | S. cerevisiae deletion strains, locus YER133W, strain GLC7, hits give low values 0.893 | S. cerevisiae deletion strains, locus YFL009W, strain cdc4, hits give low values 0.985 | S. cerevisiae deletion strains, locus YFL029C, strain CAK1, hits give low values 0.987 | S. cerevisiae deletion strains, locus YFR003C, strain YPI1, hits give low values 0.98 | S. cerevisiae deletion strains, locus YFR019W, strain FAB1, hits give low values 0.941 | S. cerevisiae deletion strains, locus YFR028C, strain CDC14, hits give low values 0.988 | S. cerevisiae deletion strains, locus YGR040W, strain KSS1, hits give low values 0.9 | S. cerevisiae deletion strains, locus YGR052W, strain FMP48, hits give low values 0.9 | S. cerevisiae deletion strains, locus YGR092W, strain DBF2, hits give low values 0.831 | S. cerevisiae deletion strains, locus YHR079C, strain IRE1, hits give low values 0.873 | S. cerevisiae deletion strains, locus YHR082C, strain KSP1, hits give low values 0.95 | S. cerevisiae deletion strains, locus YHR205W, strain SCH9, hits give low values 0.731 | S. cerevisiae deletion strains, locus YIL147C, strain SLN1, hits give low values 0.986 | S. cerevisiae deletion strains, locus YJL095W, strain BCK1, hits give low values 0.845 | S. cerevisiae deletion strains, locus YJL128C, strain PBS2, hits give low values 0.927 | S. cerevisiae deletion strains, locus YJL157C, strain FAR1, hits give low values 0.878 | S. cerevisiae deletion strains, locus YJR016C, strain ILV3, hits give low values 0.974 | S. cerevisiae deletion strains, locus YJR066W, strain TOR1 (second series), hits give low values 0.869 | S. cerevisiae deletion strains, locus YJR066W, strain TOR1, hits give low values 0.884 | S. cerevisiae deletion strains, locus YKL048C, strain ELM1, hits give low values 0.905 | S. cerevisiae deletion strains, locus YKL067W, strain YNK1, hits give low values 0.9 | S. cerevisiae deletion strains, locus YKL101W, strain HSL1, hits give low values 0.863 | S. cerevisiae deletion strains, locus YKL193C, strain SDS22, hits give low values 0.985 | S. cerevisiae deletion strains, locus YKL203C, strain TOR2, hits give low values 0.914 | S. cerevisiae deletion strains, locus YLR133W, strain CKI1, hits give low values 0.876 | S. cerevisiae deletion strains, locus YLR403W, strain SFP1, hits give low values 0.854 | S. cerevisiae deletion strains, locus YML070W, strain DAK1, hits give low values 0.858 | S. cerevisiae deletion strains, locus YMR001C, strain CDC5, hits give low values 0.985 | S. cerevisiae deletion strains, locus YMR205C, strain PFK2 (second series), hits give low values 0.906 | S. cerevisiae deletion strains, locus YMR277W, strain FCP1, hits give low values 0.98 | S. cerevisiae deletion strains, locus YNL006W, strain LST8, hits give low values 0.983 | S. cerevisiae deletion strains, locus YNL020C, strain ARK1, hits give low values 0.818 | S. cerevisiae deletion strains, locus YNL161W, strain CBK1, hits give low values 0.974 | S. cerevisiae deletion strains, locus YNL183C, strain NPR1, hits give low values 0.875 | S. cerevisiae deletion strains, locus YNL207W, strain RIO2, hits give low values 0.966 | S. cerevisiae deletion strains, locus YNL222W, strain SSU72, hits give low values 0.978 | S. cerevisiae deletion strains, locus YNL307C, strain MCK1 (second series), hits give low values 0.828 | S. cerevisiae deletion strains, locus YOL078W, strain AVO1, hits give low values 0.983 | S. cerevisiae deletion strains, locus YOL136C, strain PFK27, hits give low values 0.851 | S. cerevisiae deletion strains, locus YOR061W, strain CKA2, hits give low values 0.899 | S. cerevisiae deletion strains, locus YOR119C, strain RIO1, hits give low values 0.961 | S. cerevisiae deletion strains, locus YOR231W, strain MKK1, hits give low values 0.835 | S. cerevisiae deletion strains, locus YOR329C, strain SCD5, hits give low values 0.978 | S. cerevisiae deletion strains, locus YPL031C, strain PHO85, hits give low values 0.887 | S. cerevisiae deletion strains, locus YPL153C, strain RAD53, hits give low values 0.914 | S. cerevisiae deletion strains, locus YPL204W, strain HRR25, hits give low values 0.867 | S. cerevisiae deletion strains, locus YPL209C, strain IPL1, hits give low values 0.979 | S. cerevisiae deletion strains, locus YPR025C, strain CCL1, hits give low values 0.976 | S. cerevisiae deletion strains, locus YPR106W, strain ISR1, hits give low values 0.966 | S. cerevisiae deletion strains, locus YPR111W, strain DBF20, hits give low values 0.949 | S. cerevisiae deletion strains, strain NNK1, hits give low values 0.977 | S. cerevisiae deletion strains, strain TSCII, hits give low values 0.979
active: [8] 0.63 | S. cerevisiae deletion strains, locus YLR113W, strain HOG1, hits give low values 0.71 | S. cerevisiae deletion strains, locus YPL256C, strain CLN2, hits give low values 0.711
